Screens: PubChem BioAssay, several laboratories
A selection: hits, their analogues and other compounds. The true share with any hit is near 3.3%.
H9c2 protect: protects H9c2 cardiomyocytes from peroxide injury; H2O2 injury protection, ATPLite, 2 h; protection from H2O2 cell death, % at 20 µM; 0.63% of 360,000 active;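 active means compounds giving at least 50% protection of heart cells from peroxide-induced death in the single-dose screen, raw or plate-pattern-corrected value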;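 further: 0% = DMSO wells with peroxide and 100% = DMSO wells without peroxide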
Efflux pump mplx: inhibitors of Candida antifungal efflux pumps expressed in yeast; 0.44% of 330,000 active; inhibition, % at 10 µM; S. cerevisiae Candida pump triplex, Nile Red efflux;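 active means plate passing quality check with inhibition over a set limit, or well fluorescence over plate mean plus 4 SD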;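 further: Nile Red retained in pooled yeast measured as flow cytometry median fluorescence; 0% = buffer negative control and 100% = Enniatin B positive control; higher means more Nile Red kept so more efflux inhibition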
Cl transport mod: KCC2 (human) Cl- transport modulation | Q9H2X9 | KCC2 cells, thallium flux FluoZin-2 fluorescence | B-score of Tl+ flux slope (higher = more flux/activation; lower = inhibition) at 10 µM | 2.2% of 190,000 active;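 active means thallium flux slope and its plate-corrected score both differing from the plate sample mean at a set confidence after two filtering rounds, in either direction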;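 further: slope of fluorescence scaled to starting intensity during 10 to 20 s after thallium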
Target sequence (Q9H2X9 whole entry, looked up): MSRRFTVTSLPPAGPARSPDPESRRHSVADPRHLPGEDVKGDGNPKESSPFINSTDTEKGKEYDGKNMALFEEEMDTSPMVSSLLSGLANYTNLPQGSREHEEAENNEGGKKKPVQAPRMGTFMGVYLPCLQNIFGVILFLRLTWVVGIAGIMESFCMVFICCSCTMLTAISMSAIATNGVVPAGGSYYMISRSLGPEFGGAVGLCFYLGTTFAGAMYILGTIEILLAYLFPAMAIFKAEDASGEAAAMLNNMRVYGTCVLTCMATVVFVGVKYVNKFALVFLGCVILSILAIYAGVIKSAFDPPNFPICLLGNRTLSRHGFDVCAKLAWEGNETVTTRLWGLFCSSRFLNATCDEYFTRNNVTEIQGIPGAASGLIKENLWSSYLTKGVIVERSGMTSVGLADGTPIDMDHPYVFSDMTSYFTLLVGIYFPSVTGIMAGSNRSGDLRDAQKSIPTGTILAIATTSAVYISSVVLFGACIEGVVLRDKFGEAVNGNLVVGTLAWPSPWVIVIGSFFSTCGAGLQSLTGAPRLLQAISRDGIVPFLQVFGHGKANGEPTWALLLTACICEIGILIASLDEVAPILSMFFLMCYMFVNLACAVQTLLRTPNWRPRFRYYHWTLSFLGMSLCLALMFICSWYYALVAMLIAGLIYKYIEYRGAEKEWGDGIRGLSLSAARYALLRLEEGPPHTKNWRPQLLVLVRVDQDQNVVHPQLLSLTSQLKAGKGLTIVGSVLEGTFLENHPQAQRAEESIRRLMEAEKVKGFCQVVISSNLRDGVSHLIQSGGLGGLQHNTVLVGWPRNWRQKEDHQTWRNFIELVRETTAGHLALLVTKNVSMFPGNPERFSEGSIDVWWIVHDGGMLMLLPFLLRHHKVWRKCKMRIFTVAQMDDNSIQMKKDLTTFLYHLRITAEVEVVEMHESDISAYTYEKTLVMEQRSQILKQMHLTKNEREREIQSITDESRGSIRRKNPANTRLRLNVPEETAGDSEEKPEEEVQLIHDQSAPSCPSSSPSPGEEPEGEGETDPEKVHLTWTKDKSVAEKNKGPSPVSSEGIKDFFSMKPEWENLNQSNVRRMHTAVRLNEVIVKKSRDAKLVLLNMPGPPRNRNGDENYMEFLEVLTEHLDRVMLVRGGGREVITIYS
PHOSPHO1 block: PHOSPHO1 (human) inhibition; recombinant PHOSPHO1, absorbance phosphatase assay; 1.1% of 290,000 active; Q8TCT1; inhibition, % at 13.3 µM; in the data active means inhibition above about 60%
Calb FLC: C. albicans growth modulation with fluconazole; C. albicans CaCi-2 (fluconazole-resistant clinical isolate) + fluconazole, Alamar Blue growth, 48 h; growth inhibition, % (no concentration beside the values); 0.57% of 300,000 active;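 active means growth inhibition above about 58% in most replicates, limit read from the data, passing the limit was not always enough; inconclusive means exactly half the replicates above a set limit; inactive means most replicates below a set limit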;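 further: all wells also contain fluconazole at 8 µg/ml as a sub-toxic cotreatment; 0% = median of DMSO wells and 100% = median of geldanamycin control wells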
KCC2 secondary: confirmation of human KCC2 transport modulators. shares compounds with Cl transport mod. HEK293-KCC2, thallium flux, FluoZin2 fluorescence; stronger effect = higher value. normalised thallium flux (F/F0 slope) at 10 µM. 15% of 3,700 active;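 active means thallium flux slope above the same plate's solvent-only control mean plus 3 SD; inconclusive means the two replicate wells disagree; inactive means no significant difference from solvent-only control wells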
KCC2 bumet counter: thallium flux despite bumetanide block in KCC2 cells, secondary assay 3 | AID 1714 | HEK293-KCC2 + bumetanide/ouabain, thallium flux FluoZin2; stronger effect = higher value | 49% of 3,700 active | normalized thallium flux at 10 µM | shares compounds with Cl transport mod;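 active means thallium entry rate above the same plate's blocked-transporter control wells by more than 3 SD; inconclusive means the two repeat wells disagree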;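 further: raw slope of fluorescence over initial fluorescence between 10 and 20 s after thallium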
KCC2 secondary2: confirmation of human KCC2 transport modulators; HEK293-KCC2, thallium flux FluoZin2 fluorescence; actives lie on both sides; F/F0 rise rate, 10–20 s post-thallium; normalized thallium flux at 10 µM; 23% of 3,700 active; shares compounds with Cl transport mod;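 active means thallium flux slope more than 3 SD above or below the plate's solvent-only control mean, mostly below; inconclusive means the two repeat wells disagreed; inactive means no significant shift from solvent-only controls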;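 further: raw slope with 0.1% DMSO as baseline and bumetanide as block control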
HEK counter1: parental HEK flux effect, counter-screen | shares compounds with Cl transport mod | HEK293 parental cells, thallium flux FluoZin2, ouabain; baseline-ratio fluorescence slope, 10–20 s after thallium | thallium flux rate (normalised fluorescence) at 10 µM | 46% of 3,700 active | AID 1716;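 active means thallium flux rate significantly above the same plate's solvent-only control wells, beyond their mean plus 3 SD; inconclusive means the two replicate wells gave conflicting results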
KCC2 retest ouab: KCC2 (human) modulation, ouabain retest. shares compounds with Cl transport mod. HEK293-KCC2, thallium flux FluoZin2 fluorescence; bidirectional: low = inhibitor, high = activator. raw Tl+ flux slope (below DMSO = inhibition, above = activation) at 10 µM. 48% of 3,700 active;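 active means thallium flux slope beyond 3 SD from same-plate DMSO control mean in most replicates, usually higher, sometimes lower; inconclusive means repeat tests gave conflicting results; inactive means no significant difference from controls in most replicates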;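 further: slope of initial-normalized fluorescence between seconds 10 and 20 after thallium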
HEK293 Tl flux2: parental HEK flux effect, counter-screen 2; shares compounds with Cl transport mod; HEK293 parental, thallium flux FluoZin-2 fluorescence slope; thallium flux slope at 10 µM; 33% of 3,700 active;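 active means thallium flux slope above the same plate's solvent-control mean plus 3 SD in both duplicate wells; inconclusive means duplicate wells that disagreed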;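 further: run without ouabain in cells lacking the KCC2 cotransporter; slope of fluorescence scaled to its starting value between 10 and 20 s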
An asterisk follows results filed as active.

`COc1ccc2c(c1)c(N=NC(N)=S)c(O)n2CC(=O)c1ccccc1` gave H9c2 protect 5, Efflux pump mplx 0, PHOSPHO1 block 27 and Calb FLC -8.
`CN(C(=O)CSc1nc2ccccc2n1CCc1ccccc1)C1CCS(=O)(=O)C1` (centres undefined) gave H9c2 protect 7, Efflux pump mplx 0, Cl transport mod 9.5*, PHOSPHO1 block 6, Calb FLC -5, KCC2 secondary 0.0072, KCC2 bumet counter 0.015*, KCC2 secondary2 0.031, HEK counter1 0.011*, KCC2 retest ouab inconclusive and HEK293 Tl flux2 0.014*.
`CC(=O)Nc1cc(-c2ccccc2F)cn2c(-c3ccccc3)cnc12` gave H9c2 protect 4.
Cc1ccc2nc(N3CCN(C(=O)c4ccc(F)cc4)CC3)c(C#N)cc2c1 was read as H9c2 protect 6, Efflux pump mplx 0 and Calb FLC 25.
Screening CCc1ccc(-c2cn(C3CCCCC3)c(=S)[nH]2)cc1 returned H9c2 protect -17, Efflux pump mplx 0, Cl transport mod 6*, PHOSPHO1 block 18, Calb FLC -16, KCC2 secondary 0.019, KCC2 bumet counter 0.05*, KCC2 secondary2 0.03, HEK counter1 0.012*, KCC2 retest ouab 0.023* and HEK293 Tl flux2 inconclusive.
CCc1nnc(SCC(=O)Nc2ccc3c(c2)OCO3)n1CC was read as H9c2 protect -1, Efflux pump mplx 0, PHOSPHO1 block 56 and Calb FLC -2.
`CCCCNC(=S)N/N=C/c1sccc1C` gave H9c2 protect -9, Efflux pump mplx 0, Cl transport mod 10*, PHOSPHO1 block -13, Calb FLC -26, KCC2 secondary 0.01, KCC2 bumet counter 0.017*, KCC2 secondary2 0.034, HEK counter1 0.019*, KCC2 retest ouab inconclusive and HEK293 Tl flux2 inconclusive.
`COc1cc(OC)c(C2=NOC(C(=O)N3CCc4ccccc4C3)C2)cc1Cl` (centres undefined) gave H9c2 protect 0, Efflux pump mplx 0, Cl transport mod -3.2*, PHOSPHO1 block -2, Calb FLC 9, KCC2 secondary 0.0057, KCC2 bumet counter 0.0039, KCC2 secondary2 0.024*, HEK counter1 0.0074, KCC2 retest ouab inconclusive and HEK293 Tl flux2 0.0092.
For NC(=O)c1ccccc1OCC(=O)Nc1ccc(Cl)c(Cl)c1 the results were H9c2 protect 1, Efflux pump mplx 0, Cl transport mod 0.041, PHOSPHO1 block 20 and Calb FLC 14.
Cc1ccc(Sc2ncccc2C(=O)NCc2cc([N+](=O)[O-])ccc2O)cc1C was read as H9c2 protect -1, Efflux pump mplx -1, PHOSPHO1 block 3 and Calb FLC 35.
CC1Cc2ccccc2N1C(=O)c1ccc(N2CCCC2)c([N+](=O)[O-])c1 (centres undefined) was read as H9c2 protect -7, Efflux pump mplx 0, Cl transport mod -6.5*, PHOSPHO1 block 4, Calb FLC 6, KCC2 secondary 0.0068, KCC2 bumet counter 0.0047, KCC2 secondary2 0.02*, HEK counter1 0.0071, KCC2 retest ouab 0.013* and HEK293 Tl flux2 0.01.
For COc1ccc(/C=N/NC(=S)Nc2ccccc2)cc1 the results were H9c2 protect 18, Efflux pump mplx 0, Cl transport mod 9.1*, PHOSPHO1 block -21, Calb FLC 20, KCC2 secondary 0.0094, KCC2 bumet counter 0.031*, KCC2 secondary2 0.032, HEK counter1 0.01*, KCC2 retest ouab inconclusive and HEK293 Tl flux2 0.0095.
`Cc1cc(/C=C2\SC(=S)NC2=O)c(C)n1-c1ccccc1` gave H9c2 protect -15, Efflux pump mplx 0, Cl transport mod 24*, PHOSPHO1 block -48, Calb FLC 27, KCC2 secondary 0.011, KCC2 bumet counter 0.047*, KCC2 secondary2 0.036, HEK counter1 0.029*, KCC2 retest ouab inconclusive and HEK293 Tl flux2 0.013*.
`Cc1ccc2cc(C(c3nnnn3C(C)(C)C)N3CCCCCC3)c(=O)[nH]c2c1` (centres undefined) gave H9c2 protect 6, Efflux pump mplx 0, PHOSPHO1 block 102*, Calb FLC 3, KCC2 secondary 0.0091, KCC2 bumet counter 0.0068, KCC2 secondary2 0.03, HEK counter1 0.0069, KCC2 retest ouab 0.025 and HEK293 Tl flux2 0.011.
For Cc1ccc(-c2csc3ncnc(SCc4ccc(C(=O)O)cc4)c23)cc1 the results were H9c2 protect 16, Efflux pump mplx 0, Cl transport mod 140*, PHOSPHO1 block 20, Calb FLC 16, KCC2 secondary 0.0082, KCC2 bumet counter 0.12*, KCC2 secondary2 0.095*, HEK counter1 0.094*, KCC2 retest ouab 0.11* and HEK293 Tl flux2 0.09*.
`COc1ccc(NC(=S)NC(=O)c2ccc(Br)o2)cc1` gave H9c2 protect -2, Efflux pump mplx 0, Cl transport mod 100*, PHOSPHO1 block 47, Calb FLC 14, KCC2 secondary 0.057*, KCC2 bumet counter 0.14*, KCC2 secondary2 0.061*, HEK counter1 0.12*, KCC2 retest ouab 0.11* and HEK293 Tl flux2 0.053*.
`N#Cc1ccccc1COC(=O)c1cccc(S(=O)(=O)N2CCCC2)c1` gave H9c2 protect -1 and Efflux pump mplx 0.
Screening Cc1ccc2c(c1)N(C(=O)CCC(=O)NCCCN1CCOCC1)CCO2 returned H9c2 protect 10, Efflux pump mplx 0, PHOSPHO1 block 12 and Calb FLC 1.
`Cc1ccc(C(=O)Nc2nc3ccccc3c(=O)s2)cc1` gave H9c2 protect -13, Efflux pump mplx 0, Cl transport mod 41*, PHOSPHO1 block 9, Calb FLC 87*, KCC2 secondary 0.027*, KCC2 bumet counter 0.14*, KCC2 secondary2 0.054*, HEK counter1 0.079*, KCC2 retest ouab 0.11* and HEK293 Tl flux2 0.029*.
For O=C(Nc1cccc(S(=O)(=O)NC2=NCCC2)c1)c1cnc(Cl)c(Cl)c1 the results were H9c2 protect -9 and Efflux pump mplx 0.
